Test results as given in the supplement of paper PMC6411743.
± gives the standard deviation of the averaged measurements. The full data set covers some 5,400 targets. This sample favours those with the largest changes.

Compound: Nc1nc2c(ncn2[C@@H]2O[C@H](COP(=O)(O)OP(=O)(O)OP(=O)(O)O)[C@@H](O)[C@H]2O)c(=O)[nH]1 [guanosine triphosphate]
Experiment: NP40-soluble protein abundance relative to vehicle (solubility fold change) (ratio); higher = more soluble protein in presence of GTP
Experimental: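 Solubility proteome profiling in Jurkat crude lysate. Lysate was treated with Mg-GTP (0.1-10 mM) for 10 min at room temperature and 3 min at 37 °C, then solubilised with 0.8% NP40 and benzonase, followed by ultracentrifugation. Proteins were quantified by TMT10 LC-MS/MS; the value is the NP40-soluble abundance relative to the NP40-processed vehicle, from 3 independent experiments.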

Chain of UniProt Q96GG9 (Q96GG9 whole entry, looked up, one chain of several): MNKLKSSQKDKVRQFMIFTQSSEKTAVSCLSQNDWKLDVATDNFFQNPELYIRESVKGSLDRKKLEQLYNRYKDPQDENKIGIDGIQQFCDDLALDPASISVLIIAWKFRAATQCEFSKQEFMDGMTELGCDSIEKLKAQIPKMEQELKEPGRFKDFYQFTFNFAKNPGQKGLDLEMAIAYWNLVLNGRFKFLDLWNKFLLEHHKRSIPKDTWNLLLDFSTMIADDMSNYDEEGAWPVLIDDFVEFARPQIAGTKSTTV
Chain of UniProt Q16851 (Q16851 whole entry, one chain of several): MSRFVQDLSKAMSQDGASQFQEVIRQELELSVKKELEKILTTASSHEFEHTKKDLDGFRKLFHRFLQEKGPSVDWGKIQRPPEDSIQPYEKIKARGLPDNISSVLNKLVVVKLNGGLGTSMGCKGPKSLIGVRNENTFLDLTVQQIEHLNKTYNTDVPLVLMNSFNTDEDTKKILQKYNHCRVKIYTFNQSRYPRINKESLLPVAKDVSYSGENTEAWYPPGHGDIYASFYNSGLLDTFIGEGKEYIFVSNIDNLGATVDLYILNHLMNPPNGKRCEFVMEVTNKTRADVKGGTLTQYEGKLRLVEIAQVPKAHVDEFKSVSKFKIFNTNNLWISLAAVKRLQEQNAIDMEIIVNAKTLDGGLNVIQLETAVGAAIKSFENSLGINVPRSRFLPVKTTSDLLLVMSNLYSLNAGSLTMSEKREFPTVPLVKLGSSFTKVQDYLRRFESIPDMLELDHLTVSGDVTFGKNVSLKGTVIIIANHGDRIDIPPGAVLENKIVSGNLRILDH
Chain of UniProt Q3LXA3 (Q3LXA3 whole entry, one chain of several): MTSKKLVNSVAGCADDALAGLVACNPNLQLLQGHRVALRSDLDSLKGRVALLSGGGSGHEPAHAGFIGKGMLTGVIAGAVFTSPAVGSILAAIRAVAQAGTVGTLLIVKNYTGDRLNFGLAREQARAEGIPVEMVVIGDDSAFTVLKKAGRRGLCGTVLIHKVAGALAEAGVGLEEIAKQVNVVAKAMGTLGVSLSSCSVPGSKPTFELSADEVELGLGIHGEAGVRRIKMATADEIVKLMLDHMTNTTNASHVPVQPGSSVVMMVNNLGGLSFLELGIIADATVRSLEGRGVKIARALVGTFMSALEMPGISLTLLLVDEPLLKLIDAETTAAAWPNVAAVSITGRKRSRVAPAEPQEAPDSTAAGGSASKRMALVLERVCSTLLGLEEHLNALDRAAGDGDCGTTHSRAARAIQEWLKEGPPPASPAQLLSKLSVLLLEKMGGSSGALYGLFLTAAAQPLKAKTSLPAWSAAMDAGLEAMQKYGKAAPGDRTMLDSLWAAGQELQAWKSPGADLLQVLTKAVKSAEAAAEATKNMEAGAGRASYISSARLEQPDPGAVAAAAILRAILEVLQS

For C9JWG0|Q16851-2 (UniProt Q16851), the NP40-soluble protein abundance (concentration: 0.1mM) was 1.04 ± 0.03, the NP40-soluble protein abundance (concentration: 0.5mM) was 1.04 ± 0.052 and the NP40-soluble protein abundance (concentration: 1mM) was 1 ± 0.046. The NP40-soluble protein abundance (concentration: 2mM) was 1.01 ± 0.071, the NP40-soluble protein abundance (concentration: 4mM) was 1.01 ± 0.042 and the NP40-soluble protein abundance (concentration: 6mM) was 1.01 ± 0.067. The NP40-soluble protein abundance (concentration: 8mM) was 0.998 ± 0.057 and the NP40-soluble protein abundance (concentration: 10mM) was 0.983 ± 0.065.
“A0A0R4J2F3|Q9Y2S0|Q9Y2S0-2 (UniProt Q9Y2S0)” showed an NP40-soluble protein abundance (concentration: 0.1mM) of 1.01 ± 0.075, an NP40-soluble protein abundance (concentration: 0.5mM) of 0.925 ± 0.056 and an NP40-soluble protein abundance (concentration: 1mM) of 1.11 ± 0.2. For the same target, the NP40-soluble protein abundance (concentration: 2mM) was 1.16 ± 0.14, the NP40-soluble protein abundance (concentration: 4mM) was 1.2 ± 0.17 and the NP40-soluble protein abundance (concentration: 6mM) was 1.17 ± 0.12. It also gave an NP40-soluble protein abundance (concentration: 8mM) of 1.15 ± 0.21 and an NP40-soluble protein abundance (concentration: 10mM) of 1.24 ± 0.28.
Target C9J8R4|C9JVE2|Q96GG9 (UniProt Q96GG9) has an NP40-soluble protein abundance (concentration: 0.1mM) of 0.935 ± 0.042, an NP40-soluble protein abundance (concentration: 0.5mM) of 0.919 ± 0.034 and an NP40-soluble protein abundance (concentration: 1mM) of 0.903 ± 0.049. The NP40-soluble protein abundance (concentration: 2mM) was 0.889 ± 0.072, the NP40-soluble protein abundance (concentration: 4mM) was 0.867 ± 0.048 and the NP40-soluble protein abundance (concentration: 6mM) was 0.87 ± 0.044. It also gave an NP40-soluble protein abundance (concentration: 8mM) of 0.842 ± 0.077 and an NP40-soluble protein abundance (concentration: 10mM) of 0.84 ± 0.084.
In the case of E9PRF4|Q15047|Q15047-3 (UniProt Q15047), the NP40-soluble protein abundance (concentration: 0.1mM) is reported as 0.977 ± 0.12, the NP40-soluble protein abundance (concentration: 0.5mM) is reported as 0.93 ± 0.12 and the NP40-soluble protein abundance (concentration: 1mM) is reported as 0.904 ± 0.055. The NP40-soluble protein abundance (concentration: 2mM) was 0.909 ± 0.039, the NP40-soluble protein abundance (concentration: 4mM) was 0.873 ± 0.04 and the NP40-soluble protein abundance (concentration: 6mM) was 0.881 ± 0.035. For the same target, the NP40-soluble protein abundance (concentration: 8mM) was 0.904 ± 0.051 and the NP40-soluble protein abundance (concentration: 10mM) was 0.862 ± 0.017.
Work on A0A087WUL0|Q3LXA3 (UniProt Q3LXA3) yielded an NP40-soluble protein abundance (concentration: 0.1mM) of 0.988 ± 0.11, an NP40-soluble protein abundance (concentration: 0.5mM) of 0.963 ± 0.11 and an NP40-soluble protein abundance (concentration: 1mM) of 0.978 ± 0.14. The NP40-soluble protein abundance (concentration: 2mM) was 0.928 ± 0.12, the NP40-soluble protein abundance (concentration: 4mM) was 0.948 ± 0.11 and the NP40-soluble protein abundance (concentration: 6mM) was 0.96 ± 0.16. It also gave an NP40-soluble protein abundance (concentration: 8mM) of 0.96 ± 0.1 and an NP40-soluble protein abundance (concentration: 10mM) of 0.951 ± 0.097.
